Among the data in PubChem BioAssay (NCI) are growth values, retold here.

Common to all, as to test: NCI-60 one-dose screen, 48 h (100 = growth as untreated, 0 = no growth, -100 = all killed)
The subject of one assay is HCT-15 colon. The note with it: 10 µM unless noted.
Another assay relates to HT29 colon. The settings on record: 10 µM unless noted.
The test system of a further assay is SNB-75 CNS. The settings on record: 10 µM unless noted.
Another assay has as its system SNB-19 CNS. The note with it: 10 µM unless noted.
A further assay concerns PC-3 prostate. The note with it: 10 µM unless noted.
Another assay concerns SK-MEL-5 melanoma. The note with it: 10 µM unless noted.
The next assay concerns UACC-62 melanoma. The note with it: 10 µM unless noted.
The test system of a further assay is SK-MEL-28 melanoma. The settings on record: 10 µM unless noted.
The test system of another assay is SK-MEL-2 melanoma. The note with it: 10 µM unless noted.
In the next assay the test system is EKVX NSCLC. The settings on record: 10 µM unless noted.
In a further assay the test system is SN12C renal. The note with it: 10 µM unless noted.
The subject of the next assay is UO-31 renal. The note with it: 10 µM unless noted.
Another assay deals with TK-10 renal. The settings on record: 10 µM unless noted.
A further assay concerns ACHN renal. The settings on record: 10 µM unless noted.
In a further assay the test system is CAKI-1 renal. The settings on record: 10 µM unless noted.
In the next assay the test system is A498 renal. The note with it: 10 µM unless noted.
The subject of the next assay is CCRF-CEM leukemia. The settings on record: 10 µM unless noted.
The test system of another assay is MOLT-4 leukemia. The settings on record: 10 µM unless noted.
For the next assay, the system named is U251 CNS. The note with it: 10 µM unless noted.
The next assay deals with LOX IMVI melanoma. The note with it: 10 µM.

Molecules are shown by their SMILES. Compounds without any hit were thinned out: in the full panel of roughly 83,000, 20% have a hit.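 A percent growth of 40 corresponds to 60% growth inhibition; 0 means no net growth; -100 means all cells died. Active threshold: below 10.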 Unmarked numbers belong to inactive results. The source made the active and inactive calls.

Regarding `COc1cc(CNC(=O)/C=C/c2ccc3c(c2)OCO3)ccc1OCc1cn(-c2cccc(C(F)(F)F)c2)nn1`, the growth with HCT-15 colon was 38.2%; in the assay on HT29 colon it was 17.6%; in the assay on SNB-75 CNS it was 41.1%; in the assay on SNB-19 CNS, 33.1%; in the assay with PC-3 prostate it was 0.703% (active); in the assay on SK-MEL-5 melanoma, 33.2%. Further, the growth with UACC-62 melanoma was -29.2% (active); in the assay on SK-MEL-28 melanoma it was 5.76% (active); in the assay with SK-MEL-2 melanoma it was 54%; in the assay with EKVX NSCLC, 6.68% (active); with SN12C renal, 21.4%; in the assay with UO-31 renal it was -4.4% (active). The growth with TK-10 renal was 19.9%; in the assay with ACHN renal, 0.888% (active); with CAKI-1 renal, 6.02% (active); in the assay on A498 renal it was 57.7%; in the assay on CCRF-CEM leukemia it was 52.2%; in the assay with MOLT-4 leukemia, 48.8%.

In the case of `CC(=O)OC[C@@]1(C)C2CC[C@]3(C)C(CC=C4C5CC(C)(C)CC[C@]5(C(=O)Nc5ccc(Br)cc5)CC[C@]43C)[C@@]2(C)C[C@@H](OC(C)=O)[C@@H]1OC(C)=O` (some centres undefined), the growth was 30.6% in the assay on HCT-15 colon; 27% with HT29 colon; 56.1% in the assay with SNB-75 CNS; 38.5% with U251 CNS; 35.5% in the assay with PC-3 prostate; 8.44% (active) in the assay with SK-MEL-5 melanoma. Besides, the growth in the assay with UACC-62 melanoma was 44.1%; in the assay with LOX IMVI melanoma, 12.2%; with SK-MEL-28 melanoma, 72.3%; with SK-MEL-2 melanoma, 42.2%; with EKVX NSCLC, 32.8%; in the assay with UO-31 renal it was 37.2%. The growth was 45.7% in the assay with TK-10 renal; 39% in the assay on ACHN renal; 42% in the assay with CAKI-1 renal; 64.3% in the assay on A498 renal; 28.7% in the assay with CCRF-CEM leukemia; 38% in the assay with MOLT-4 leukemia.

For the compound `S=C(Nc1ccc(OCc2nc3ccccc3[nH]2)cc1)NC1CCCCC1`, the growth in the assay with HCT-15 colon was 106%; in the assay on HT29 colon, 102%; with SNB-75 CNS it was 99.1%; in the assay on SNB-19 CNS, 94%; in the assay on PC-3 prostate it was 95.8%; in the assay on SK-MEL-5 melanoma, 92.3%. Moreover, the growth in the assay on UACC-62 melanoma was 77.6%; in the assay with SK-MEL-28 melanoma it was 85.2%; with SK-MEL-2 melanoma, 123%; in the assay with EKVX NSCLC, 104%; with SN12C renal, 87.8%; in the assay with UO-31 renal, 96.8%. Moreover, the growth with TK-10 renal is 130%; in the assay on ACHN renal, 101%; in the assay with CAKI-1 renal it was 100%; in the assay on A498 renal, 150%; in the assay with CCRF-CEM leukemia, 95%; with MOLT-4 leukemia it was 98.3%.

For `COc1ccc2[nH]cc(-c3cc(N)n4nc(-c5cn(C)c6ccccc56)cc4n3)c2c1`, the growth in the assay with HCT-15 colon was -83.4% (active); in the assay on HT29 colon, -73.7% (active); with SNB-75 CNS, -52.4% (active); in the assay on SNB-19 CNS it was -48.4% (active); in the assay with PC-3 prostate, -67.6% (active); in the assay with SK-MEL-5 melanoma it was -96.3% (active). Further, the growth is -76.5% (active) with UACC-62 melanoma; -67.9% (active) in the assay with LOX IMVI melanoma; -92.9% (active) in the assay with SK-MEL-28 melanoma; -96% (active) in the assay with SK-MEL-2 melanoma; -82.8% (active) with EKVX NSCLC; -73.2% (active) with SN12C renal. The growth with UO-31 renal is -93.7% (active); in the assay with TK-10 renal, -95.3% (active); in the assay with ACHN renal it was -100% (active); with CAKI-1 renal it was -96% (active); in the assay with A498 renal, -80.6% (active); with CCRF-CEM leukemia it was -39.3% (active). Besides, the growth in the assay with MOLT-4 leukemia was -41.4% (active).

Consider `COc1ccc(C(=O)/C=C/c2cc3c(cc2Br)OCO3)cc1S(N)(=O)=O`, for which the growth in the assay on HCT-15 colon was -40.4% (active); in the assay with HT29 colon, 0.446% (active); in the assay on SNB-75 CNS it was 2.3% (active); with SNB-19 CNS, 6.32% (active); in the assay on PC-3 prostate, 2.21% (active); in the assay with UACC-62 melanoma it was 39.2%. For the same compound, the growth in the assay with LOX IMVI melanoma is -85.5% (active); in the assay with SK-MEL-28 melanoma it was 27.6%; with SK-MEL-2 melanoma, 89.2%; in the assay on EKVX NSCLC, 4.57% (active); with SN12C renal, -12.5% (active); in the assay on UO-31 renal, -44.5% (active). Besides, the growth was 16.8% in the assay with TK-10 renal; -23% (active) with ACHN renal; -20.2% (active) in the assay with CAKI-1 renal; 88.7% in the assay with A498 renal; 5.43% (active) in the assay with CCRF-CEM leukemia.

Take `C/C(=N\Nc1ccc(S(N)(=O)=O)cc1)c1ccc(N=Nc2c(Nc3ccccc3)[nH][nH]c2=O)cc1`: the growth is 36.7% with HCT-15 colon; 4.54% (active) with HT29 colon; 21% in the assay on SNB-75 CNS; -5.15% (active) in the assay on SNB-19 CNS; 20% with PC-3 prostate; -40.7% (active) with UACC-62 melanoma. Moreover, the growth with LOX IMVI melanoma was -41.2% (active); in the assay on SK-MEL-28 melanoma it was -54.1% (active); with SK-MEL-2 melanoma it was -51.9% (active); with EKVX NSCLC, 62.5%; with SN12C renal, -12.9% (active); with UO-31 renal, 86.1%. In addition, the growth in the assay with ACHN renal is 42.4%; in the assay with CAKI-1 renal it was 77.1%; with CCRF-CEM leukemia it was 3.59% (active).

In the case of `CCOC(=O)C1=C(N)N(c2ccccc2)C2=C(C(=O)CC(C)(C)C2)C1c1ccccc1Cl` (centres undefined), the growth in the assay with HCT-15 colon was 49.1%; with HT29 colon, 55%; with SNB-75 CNS, 66.3%; in the assay with SNB-19 CNS it was 70.5%; in the assay with PC-3 prostate, 29.6%; with SK-MEL-5 melanoma, 60.5%. Also, the growth in the assay with UACC-62 melanoma is 44%; in the assay with LOX IMVI melanoma, 85.4%; in the assay with SK-MEL-28 melanoma it was 81.4%; with SK-MEL-2 melanoma it was 57.7%; in the assay on EKVX NSCLC it was 74.6%; with SN12C renal it was 75%. In addition, the growth with UO-31 renal was 55.3%; in the assay with TK-10 renal it was 100%; in the assay with ACHN renal, 69.2%; in the assay with CAKI-1 renal it was 46.7%; in the assay with A498 renal, 99.4%; with CCRF-CEM leukemia, 48.4%. For the same compound, in the assay on MOLT-4 leukemia, the growth was 25.8%.

For the compound `CC(=O)c1c(N)c(C#N)cn1-c1ccc(Cl)cc1Cl`, the growth in the assay on HCT-15 colon was 99.5%; in the assay with HT29 colon it was 106%; in the assay on SNB-75 CNS, 90.5%; in the assay on SNB-19 CNS, 102%; with PC-3 prostate, 90.8%; with SK-MEL-5 melanoma, 98.8%. For the same compound, the growth in the assay on UACC-62 melanoma was 80.8%; in the assay on LOX IMVI melanoma, 99.2%; in the assay on SK-MEL-28 melanoma it was 106%; in the assay with SK-MEL-2 melanoma, 90.4%; with EKVX NSCLC, 93.8%; in the assay with SN12C renal, 100%. Moreover, the growth with UO-31 renal was 68.4%; with TK-10 renal it was 160%; with ACHN renal, 102%; with CAKI-1 renal it was 97.1%; in the assay on A498 renal, 112%; with CCRF-CEM leukemia, 99.3%. For the same compound, the growth in the assay on MOLT-4 leukemia is 102%.

Take `CC(=O)Oc1ccccc1C(=O)[Se]C(=NC1CCCCC1)NC1CCCCC1`: the growth is -73.5% (active) with HCT-15 colon; -60.8% (active) in the assay with HT29 colon; -63.3% (active) in the assay with SNB-75 CNS; -94.9% (active) in the assay with SNB-19 CNS; -31% (active) in the assay on PC-3 prostate; -89.3% (active) in the assay with SK-MEL-5 melanoma. In addition, the growth was -90.7% (active) in the assay on UACC-62 melanoma; -89.1% (active) in the assay with SK-MEL-28 melanoma; -74.5% (active) in the assay with SK-MEL-2 melanoma; -99.3% (active) in the assay with SN12C renal; -100% (active) in the assay on UO-31 renal; -73.8% (active) in the assay with ACHN renal. Further, the growth in the assay on CAKI-1 renal is -97.7% (active); in the assay on A498 renal, -5.3% (active); with CCRF-CEM leukemia, 4.94% (active); with MOLT-4 leukemia, -22.2% (active).
